Screens as filed in PubChem.
Methyltransferases – Primary Screen for Target Class Profiling of Small Molecule Inhibitors of Methyltransferases; purified enzyme, MTase-Glo SAH luminescence; active compounds read low; calls only at 40 µM; actives 3.9% (n = 25,000); call rule not given here
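Each enzyme was assayed with SAM and its substrate. SAH formation detected by MTase-Glo luminescence; single-point 40 uM screen[…].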
Calls only; - = inactive; + = active, no number; ! = not active in a repeat. This is one part of a sample in which hits are shown more often than they occur.

SMILES	Methyltransferases
CCC1(CO)CCCN(CCCOc2ccc(C(N)=O)cc2)C1 (configuration not stated)	-
O=C(O)c1ccccc1Nc1cccc(OCc2ccc3ccccc3n2)c1	-
Cc1cccc(N2CCN(C(=O)CCc3nnc4n(CCc5ccccc5)c(=O)c5ccccc5n34)CC2C)c1 (configuration not stated)	-
Cc1ccc(C)c(Cn2nc3n(CCCOC(C)C)c(=O)c4ccccc4n3c2=O)c1	-
CCOC(=O)c1cc2n(n1)CC(C)(C(=O)NCc1ccc(F)cc1)N(c1ccc(C)cc1C)C2=O (configuration not stated)	-
CCN1C(=O)c2cc(C(=O)NC3CCN(Cc4ccccc4)CC3)nn2CC1(C)C(=O)NC1CCCC1 (configuration not stated)	-
CCCn1c(=O)c2ccc(Cl)cc2n2c(=O)n(CC(=O)N3CCN(c4ccc(F)cc4)CC3)nc12	-
CCc1nc2cc(N3CCC(C(=O)NCc4cccnc4)CC3)cnc2nc1CC	-
C=CC(=O)Nc1cccc(Nc2nc(Nc3ccc(N4CCN(C(C)=O)CC4)cc3OC)ncc2C(F)(F)F)c1	-
CN(C)CCNC(=O)c1cccn2c(=O)c3cc4ccccc4cc3nc12	+
CCOc1cc2c(cn1)NCCN(Cc1ccncc1Cl)C2	-
COC(=O)c1ncn2c1C(=O)N(Cc1cccc(OC)c1)C(C)(C(=O)NC1CCCC1)C2 (configuration not stated)	-
COc1ccc(C(=O)N(CCC(C)C)Cc2nc(C)c(C)n2Cc2ccccc2C)c(OC)c1	+
COc1ccc(CN2C(=O)c3ccc(-c4ccco4)n3CC2(C)C(=O)NC2CCCC2)cc1 (configuration not stated)	-
N#Cc1ccc(N2N=C3c4ccc(C(=O)O)cc4CC[C@@H]3[C@@H]2C2CCCC2)cc1Cl	+
CN1C(=O)c2cc(C(=O)NCc3cccnc3)nn2CC1(C)C(=O)NC1CCCCCC1 (configuration not stated)	-
C=C1C(O[C@@H]2O[C@H](CO)[C@@H](O)[C@H](O)[C@@H]2O)CC2C(C)(C)C(O)CCC2(C)C1CC/C(C)=C\CO (some centres not stated)	+
CN1C(=O)[C@H]2CN(Cc3cn[nH]c3-c3ccc(F)cc3)C[C@H]2C1=O	-
COCCCNC(=O)CCc1nnc2n(Cc3ccc(C)cc3)c(=O)c3ccccc3n12	-
NC(=O)c1cccc2cn(-c3ccc([C@@H]4CCCNC4)cc3)nc12	+!
NS(=O)(=O)c1ccc(CCNc2nc3c(-c4ccc(Cl)cc4)nnn3c3ccccc23)cc1	-
COCCN1C(=O)c2ccc(-c3ccco3)n2CC1(C)C(=O)NC1CCCCCCC1 (configuration not stated)	-
CC(C)OCCCn1c(=O)c2ccccc2n2c(CCC(=O)NCc3ccccc3Cl)nnc12	-
COc1ccc(NC(=O)/C=C/c2ccc(Cl)cc2)cc1	+
CC(C)CNC(=O)c1ccc2c(=O)n(CC(C)C)c3nn(C)c(=O)n3c2c1	-
SMILES	Methyltransferases
O=C(OC[C@H]1O[C@H](O[C@H]2CO[C@H](CO)[C@@H](O)[C@@H]2O)[C@H](O)[C@@H](O)[C@H]1O)c1ccccc1	-
CN1C(=O)c2cc(C(=O)NCc3ccco3)nn2CC1(C)C(=O)NCc1ccccc1 (configuration not stated)	-
CCN1C(=O)c2c(C(=O)NCc3ccccc3Cl)ncn2CC1(C)C(=O)NC1CCCC1 (configuration not stated)	-
COc1ccc(NC(=O)CCc2nnc3n(CCCOC(C)C)c(=O)c4ccccc4n23)cc1OC	-
COc1ccccc1CNC(=O)C1(C)Cn2c(cc3ccccc32)C(=O)N1Cc1ccco1 (configuration not stated)	-
Cc1ccc(N2C(=O)c3ccccc3CC2(C)C(=O)NCc2ccccc2)cc1 (configuration not stated)	-
CN1CCC[C@@H]1Cc1c[nH]c2ccc(CCS(=O)(=O)c3ccccc3)cc12	+!
COc1cccc(N2C(=O)c3cc4occc4n3CC2(C)C(=O)NC2CCCC(C)C2C)c1 (configuration not stated)	-
c1ccc(CCNc2nc3c(-c4ccccc4)nnn3c3ccccc23)cc1	-
CCC(C)NC(=O)c1ccc2c(=O)n(C)c3nn(Cc4ccccc4)c(=O)n3c2c1 (configuration not stated)	-
Cc1cccc(-c2nnn3c2nc(NCC2CCCO2)c2ccccc23)c1 (configuration not stated)	-
CCOCCCNC(=O)c1cc2n(n1)CC(C)(C(=O)NC1CCCC1)N(C)C2=O (configuration not stated)	-
Cc1ccc(-c2coc(-c3ccc(NS(=O)(=O)c4ccc5c(c4)n(C)c(=O)n5C)cc3)n2)c(C)c1	-
Cc1cccc(CN2C(=O)c3cc4ccccc4n3CC2(C)C(=O)NCc2ccccc2)c1 (configuration not stated)	-
CCOc1ccc(CCN2C(=O)c3ccc(-c4ccco4)n3CC2(C)C(=O)NC2CCCCC2)cc1 (configuration not stated)	-
O=C(/C=C/c1ccc(O)cc1)OCC1=CC2OC(=O)C3=CO[C@@H](O[C@@H]4O[C@H](CO)[C@@H](O)[C@H](O)[C@H]4O)[C@H]1[C@@H]32 (some centres not stated)	-
Cn1c(=O)n(C)c2cc(CNCCNC(=O)c3nonc3N)ccc21	-
COc1ccc2cc3n(c2c1)CC(C)(C(=O)NC1CCCC1)N(Cc1ccc(Cl)cc1)C3=O (configuration not stated)	-
O=C(Cn1c(=O)oc2cc(S(=O)(=O)NCc3ccccc3)ccc21)N1CCCCC1	-
C=CC(=O)N1CCC[C@@H](n2nc(-c3cccc(C(=O)Nc4ccc(C(C)C)c(C)c4)c3)c3c(N)ncnc32)C1	-
COc1cccc(CNC(=O)Nc2cccc(-c3ccc(N4CCCCC4)nn3)c2)c1	-
COc1cc(C(C)=O)ccc1O[C@@H]1O[C@H](CO)[C@@H](O)[C@H](O)[C@H]1O	-
CC(C)Cn1c(=O)c2ccc(C(=O)NC(C)C)cc2n2c(=O)n(CC(=O)Nc3cccc(Cl)c3)nc12	-
Cc1ccc(Cl)cc1NC(=O)N1CCn2cccc2C1C (configuration not stated)	-
NC(=O)c1ccccc1Nc1ccnc(Nc2cccc(O)c2)n1	+
SMILES	Methyltransferases
C=C(C(=O)O)C1CC(O)C2(C)CCCC(=C)C2C1 (configuration not stated)	+
CC1(C(=O)NC2CCCCCCC2)Cn2c(cc3occc32)C(=O)N1c1cccc(Cl)c1 (configuration not stated)	-
O=S(=O)(NC1CCCc2ccccc21)c1ccc2[nH]c3c(c2c1)CCCC3 (configuration not stated)	-
COc1ccccc1CN1C(=O)c2c(NC(C)=O)c3ccccc3n2CC1(C)C(=O)NCCC(C)C (configuration not stated)	-
COC(=O)c1cc2n(n1)CC(C)(C(=O)NC1CCCC1)N(c1ccc(C)c(C)c1)C2=O (configuration not stated)	-
CC1CCC(NC(=O)C2(C)Cn3c(cc4occc43)C(=O)N2CCc2ccc(Cl)cc2)CC1 (configuration not stated)	-
COc1cc(N2CCOCC2)ccc1NC(=O)c1csc(-c2cccnc2)n1	-
COc1ccc2cc(CNc3ccc(C)cc3)c(=O)n(CC(=O)Nc3cccc(C(F)(F)F)c3)c2c1	+
CNC(=O)CCn1ccc2cc(S(=O)(=O)N3CCCCC3)ccc21	-
CC1CCC(NC(=O)CCc2nnc3n(Cc4ccc(Cl)cc4)c(=O)c4ccccc4n23)CC1 (configuration not stated)	-
